In paper PMC7862700, “An all-to-all approach to the identification of sequence-specific readers for epigenetic DNA modifications on cytosine” one finds binding signal data, which are given here for one sequence.

Common to all, as to test: DAPPL (digital affinity profiling via proximity ligation, sequencing); 10 mM Tris-HCl pH 7.5, 50 mM NaCl, 1 mM DTT, 4% glycerol, room temperature, 30 min; GST-TFs on glutathione beads, 16-mer random dsDNA library, 0.1% formaldehyde crosslink after washing; high values mean tight binding
One test concerns the target T1, FEV (Homo sapiens, UniProt Q99581 1-238).
T1 sequence: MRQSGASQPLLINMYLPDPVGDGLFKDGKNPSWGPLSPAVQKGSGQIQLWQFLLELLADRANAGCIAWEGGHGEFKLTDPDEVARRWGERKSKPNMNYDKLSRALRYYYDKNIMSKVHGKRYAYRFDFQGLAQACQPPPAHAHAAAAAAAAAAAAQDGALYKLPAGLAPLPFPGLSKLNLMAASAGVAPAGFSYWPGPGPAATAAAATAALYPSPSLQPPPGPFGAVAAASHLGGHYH
The conditions noted are these: protein: recombinant; tags: N-terminal GST; dsDNA, one strand shown. The procedure, abridged:
(§1)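 Human transcription factors carrying a GST fusion were produced in yeast, bound to glutathione beads, tagged with DNA barcodes and pooled together with a tag-only sample. Each pool was held with 200 nmole of a random double-stranded 16-mer DNA library in Tris/NaCl/DTT/glycerol buffer for 30 min at room temperature, then washed, crosslinked in 0.1% formaldehyde, proximity-ligated with BsaI/T4 ligase (1 h, 37 °C), PCR-amplified and sequenced on an Illumina NextSeq500. Binding signal is the read frequency of each hexamer for a given factor divided by its frequency in the tag-only sample.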

The next test has as its target ETV5 (Homo sapiens, UniProt P41161 1-510). The conditions noted are these: protein: recombinant; tags: N-terminal GST; dsDNA, one strand shown. The procedure, abridged: as §1
The next test addresses HSF1 (Homo sapiens, UniProt Q00613 1-529). As to conditions: protein: recombinant; tags: N-terminal GST; chain copies: 3; dsDNA, one strand shown. In outline:
as §1

A further test deals with T2, SPIC (Homo sapiens, UniProt Q8N5J4 1-248).
T2 sequence: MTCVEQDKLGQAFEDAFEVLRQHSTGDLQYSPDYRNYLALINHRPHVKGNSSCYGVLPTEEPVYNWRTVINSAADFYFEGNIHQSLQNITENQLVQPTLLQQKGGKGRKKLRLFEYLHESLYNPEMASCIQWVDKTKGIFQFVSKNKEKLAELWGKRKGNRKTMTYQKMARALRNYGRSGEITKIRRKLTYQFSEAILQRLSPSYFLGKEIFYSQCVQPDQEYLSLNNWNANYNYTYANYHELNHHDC
The conditions noted are these: protein: recombinant; tags: N-terminal GST; dsDNA, one strand shown. The procedure, abridged:
as §1

Another test deals with ELF4 (Homo sapiens, UniProt Q99607 1-663). As to conditions: protein: recombinant; tags: N-terminal GST; dsDNA, one strand shown. The procedure, abridged:
as §1

In the next test the target is T3, ELK4 (Homo sapiens, UniProt P28324-2 1-405).
T3 sequence: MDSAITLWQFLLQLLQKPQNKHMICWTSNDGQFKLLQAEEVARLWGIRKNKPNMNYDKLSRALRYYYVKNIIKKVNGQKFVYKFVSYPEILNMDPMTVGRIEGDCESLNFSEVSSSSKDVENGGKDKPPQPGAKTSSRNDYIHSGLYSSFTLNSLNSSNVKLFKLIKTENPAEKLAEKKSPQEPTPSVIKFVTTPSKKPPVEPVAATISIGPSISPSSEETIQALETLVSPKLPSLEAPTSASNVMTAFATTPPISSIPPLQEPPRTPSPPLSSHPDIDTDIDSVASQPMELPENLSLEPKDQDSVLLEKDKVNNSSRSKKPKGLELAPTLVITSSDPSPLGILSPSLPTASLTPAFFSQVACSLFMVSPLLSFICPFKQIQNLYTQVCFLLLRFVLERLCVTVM
As to conditions: protein: recombinant; tags: N-terminal GST; dsDNA, one strand shown. The procedure, abridged:
as §1

A further test addresses T4, ETV2 (Homo sapiens, UniProt O00321 1-342).
T4 sequence: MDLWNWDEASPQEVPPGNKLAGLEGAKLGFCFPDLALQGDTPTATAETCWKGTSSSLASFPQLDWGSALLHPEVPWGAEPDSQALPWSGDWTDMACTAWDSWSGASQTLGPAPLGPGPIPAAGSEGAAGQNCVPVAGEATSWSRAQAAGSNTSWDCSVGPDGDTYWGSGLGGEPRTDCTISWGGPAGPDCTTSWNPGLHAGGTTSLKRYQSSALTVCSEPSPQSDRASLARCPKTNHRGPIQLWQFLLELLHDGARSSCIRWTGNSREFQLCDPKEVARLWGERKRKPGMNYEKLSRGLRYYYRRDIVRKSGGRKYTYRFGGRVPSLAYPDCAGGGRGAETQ
The conditions noted are these: protein: recombinant; tags: N-terminal GST; dsDNA, one strand shown. The procedure, abridged: as §1

The next test concerns the target T5, ELF3 (Homo sapiens, UniProt P78545 1-371).
T5 sequence: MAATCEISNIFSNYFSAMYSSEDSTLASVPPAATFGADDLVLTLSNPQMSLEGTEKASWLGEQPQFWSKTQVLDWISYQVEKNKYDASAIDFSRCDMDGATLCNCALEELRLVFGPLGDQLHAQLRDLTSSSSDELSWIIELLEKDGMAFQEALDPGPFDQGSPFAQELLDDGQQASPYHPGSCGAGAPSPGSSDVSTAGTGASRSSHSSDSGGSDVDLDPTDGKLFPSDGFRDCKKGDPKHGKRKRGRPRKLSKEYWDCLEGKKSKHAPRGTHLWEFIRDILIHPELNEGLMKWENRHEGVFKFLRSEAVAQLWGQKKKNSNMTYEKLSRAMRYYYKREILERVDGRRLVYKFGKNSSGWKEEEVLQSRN
As to conditions: protein: recombinant; tags: N-terminal GST; dsDNA, one strand shown. In outline: as §1

A further test has as its target CRX (Homo sapiens, UniProt O43186 1-299). The conditions noted are these: protein: recombinant; tags: N-terminal GST; dsDNA, one strand shown. In outline:
as §1

A further test addresses ETV1 (Homo sapiens, UniProt P50549 1-477). As to conditions: protein: recombinant; tags: N-terminal GST; dsDNA, one strand shown. The procedure, abridged:
as §1

The target in another test is T6, ERF (Homo sapiens, UniProt P50548 1-548).
T6 sequence: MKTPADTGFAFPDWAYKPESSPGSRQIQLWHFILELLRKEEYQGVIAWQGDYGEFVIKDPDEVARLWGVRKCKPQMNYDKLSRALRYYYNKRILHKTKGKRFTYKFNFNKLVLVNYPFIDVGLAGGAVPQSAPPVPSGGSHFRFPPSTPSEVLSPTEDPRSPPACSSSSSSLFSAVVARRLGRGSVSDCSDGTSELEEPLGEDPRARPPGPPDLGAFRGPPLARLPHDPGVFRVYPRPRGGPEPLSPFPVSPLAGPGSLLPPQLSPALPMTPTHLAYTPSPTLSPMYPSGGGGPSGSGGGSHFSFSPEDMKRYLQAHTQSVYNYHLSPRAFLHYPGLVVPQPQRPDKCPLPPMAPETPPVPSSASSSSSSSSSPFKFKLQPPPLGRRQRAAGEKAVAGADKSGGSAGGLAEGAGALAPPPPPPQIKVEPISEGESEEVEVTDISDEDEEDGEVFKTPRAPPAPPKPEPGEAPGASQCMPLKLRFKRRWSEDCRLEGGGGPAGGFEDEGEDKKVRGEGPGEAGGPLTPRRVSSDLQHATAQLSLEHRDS
The conditions noted are these: protein: recombinant; tags: N-terminal GST; dsDNA, one strand shown. In outline:
as §1

The target of a further test is T7, ETV3L (Homo sapiens, UniProt Q6ZN32 1-361).
T7 sequence: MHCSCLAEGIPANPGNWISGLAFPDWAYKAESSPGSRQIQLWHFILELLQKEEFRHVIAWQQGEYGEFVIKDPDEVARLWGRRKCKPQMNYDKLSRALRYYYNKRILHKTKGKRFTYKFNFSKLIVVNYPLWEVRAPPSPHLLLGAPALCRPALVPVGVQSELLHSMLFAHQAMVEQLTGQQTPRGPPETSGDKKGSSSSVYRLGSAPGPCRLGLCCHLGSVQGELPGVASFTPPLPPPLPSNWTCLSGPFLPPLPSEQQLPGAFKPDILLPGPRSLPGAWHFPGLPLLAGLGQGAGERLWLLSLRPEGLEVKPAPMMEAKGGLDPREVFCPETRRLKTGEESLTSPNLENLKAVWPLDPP
As to conditions: protein: recombinant; tags: N-terminal GST; dsDNA, one strand shown. In outline: as §1

A further test deals with T8, ETS2 (Homo sapiens, UniProt P15036 1-469).
T8 sequence: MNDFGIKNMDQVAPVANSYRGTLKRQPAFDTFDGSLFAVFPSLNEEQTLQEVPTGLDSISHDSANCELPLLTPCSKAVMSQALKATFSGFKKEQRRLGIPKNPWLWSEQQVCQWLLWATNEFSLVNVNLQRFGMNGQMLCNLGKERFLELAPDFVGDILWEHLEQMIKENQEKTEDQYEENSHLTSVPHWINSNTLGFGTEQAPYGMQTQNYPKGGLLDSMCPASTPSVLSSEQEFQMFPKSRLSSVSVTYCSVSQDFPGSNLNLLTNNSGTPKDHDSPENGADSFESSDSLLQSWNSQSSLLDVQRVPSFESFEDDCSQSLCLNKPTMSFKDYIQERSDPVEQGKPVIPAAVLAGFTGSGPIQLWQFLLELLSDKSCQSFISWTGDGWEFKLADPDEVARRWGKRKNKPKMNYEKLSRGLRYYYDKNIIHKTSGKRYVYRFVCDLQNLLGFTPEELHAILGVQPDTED
The conditions noted are these: protein: recombinant; tags: N-terminal GST; dsDNA, one strand shown. The procedure, abridged: as §1

The target in the next test is T9, SPDEF (Homo sapiens, UniProt O95238 1-335).
T9 sequence: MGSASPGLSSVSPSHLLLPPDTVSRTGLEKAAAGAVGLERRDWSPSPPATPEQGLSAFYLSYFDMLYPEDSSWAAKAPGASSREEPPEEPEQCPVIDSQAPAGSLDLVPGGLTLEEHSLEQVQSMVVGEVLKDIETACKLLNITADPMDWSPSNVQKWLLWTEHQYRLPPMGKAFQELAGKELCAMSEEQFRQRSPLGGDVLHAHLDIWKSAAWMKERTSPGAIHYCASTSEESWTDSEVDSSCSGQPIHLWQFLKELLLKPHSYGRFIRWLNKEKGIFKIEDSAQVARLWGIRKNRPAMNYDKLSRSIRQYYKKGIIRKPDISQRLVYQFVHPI
The conditions noted are these: protein: recombinant; tags: N-terminal GST; dsDNA, one strand shown. In outline: as §1

In a further test the target is T10, ETV7 (Homo sapiens, UniProt Q9Y603 1-341).
T10 sequence: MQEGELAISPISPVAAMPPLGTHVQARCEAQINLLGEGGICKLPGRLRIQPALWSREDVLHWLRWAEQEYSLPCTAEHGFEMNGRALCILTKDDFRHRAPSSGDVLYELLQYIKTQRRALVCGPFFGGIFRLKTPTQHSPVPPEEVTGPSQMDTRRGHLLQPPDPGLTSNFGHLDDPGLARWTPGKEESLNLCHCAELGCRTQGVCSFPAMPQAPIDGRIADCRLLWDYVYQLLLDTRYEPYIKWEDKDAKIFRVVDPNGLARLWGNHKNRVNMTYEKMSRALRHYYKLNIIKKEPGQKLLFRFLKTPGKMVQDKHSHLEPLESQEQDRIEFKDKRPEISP
The conditions noted are these: protein: recombinant; tags: N-terminal GST; dsDNA, one strand shown. The procedure, abridged: as §1

Another test concerns the target T11, ELF5 (Homo sapiens, UniProt Q9UKW6-2 1-255).
T11 sequence: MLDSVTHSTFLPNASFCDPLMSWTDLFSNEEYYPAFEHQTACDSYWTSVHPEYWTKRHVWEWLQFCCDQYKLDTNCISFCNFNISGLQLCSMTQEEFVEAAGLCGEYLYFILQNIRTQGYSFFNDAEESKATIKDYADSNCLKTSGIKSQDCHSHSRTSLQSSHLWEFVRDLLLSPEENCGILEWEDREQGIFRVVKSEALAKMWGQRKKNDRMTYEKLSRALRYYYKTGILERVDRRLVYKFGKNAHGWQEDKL
The conditions noted are these: protein: recombinant; tags: N-terminal GST; dsDNA, one strand shown. The procedure, abridged: as §1

In another test the target is T12, ETV3 (Homo sapiens, UniProt P41162-2 1-143).
T12 sequence: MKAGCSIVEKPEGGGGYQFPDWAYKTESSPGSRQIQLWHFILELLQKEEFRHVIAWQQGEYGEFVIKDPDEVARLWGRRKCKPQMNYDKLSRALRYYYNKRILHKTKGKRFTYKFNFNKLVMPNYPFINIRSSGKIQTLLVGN
As to conditions: protein: recombinant; tags: N-terminal GST; dsDNA, one strand shown. The procedure, abridged:
as §1

In the next test the target is ETV6 (Homo sapiens, UniProt P41212 1-452). As to conditions: protein: recombinant; tags: N-terminal GST; dsDNA, one strand shown. In outline: as §1
Chain of ETV6 (P41212 whole entry): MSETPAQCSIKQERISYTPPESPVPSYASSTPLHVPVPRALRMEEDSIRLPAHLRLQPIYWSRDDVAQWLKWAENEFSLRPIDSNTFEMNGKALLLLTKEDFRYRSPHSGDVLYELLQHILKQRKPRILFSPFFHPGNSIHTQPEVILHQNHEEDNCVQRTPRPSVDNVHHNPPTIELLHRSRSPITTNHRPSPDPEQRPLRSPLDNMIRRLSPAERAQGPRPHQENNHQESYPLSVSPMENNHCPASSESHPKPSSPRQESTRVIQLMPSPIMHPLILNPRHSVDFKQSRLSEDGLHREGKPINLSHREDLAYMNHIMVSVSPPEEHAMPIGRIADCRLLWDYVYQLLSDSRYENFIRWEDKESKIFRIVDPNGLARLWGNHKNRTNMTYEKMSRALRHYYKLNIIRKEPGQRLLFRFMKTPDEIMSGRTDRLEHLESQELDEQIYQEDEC

Chain of ELF4 (Q99607 whole entry): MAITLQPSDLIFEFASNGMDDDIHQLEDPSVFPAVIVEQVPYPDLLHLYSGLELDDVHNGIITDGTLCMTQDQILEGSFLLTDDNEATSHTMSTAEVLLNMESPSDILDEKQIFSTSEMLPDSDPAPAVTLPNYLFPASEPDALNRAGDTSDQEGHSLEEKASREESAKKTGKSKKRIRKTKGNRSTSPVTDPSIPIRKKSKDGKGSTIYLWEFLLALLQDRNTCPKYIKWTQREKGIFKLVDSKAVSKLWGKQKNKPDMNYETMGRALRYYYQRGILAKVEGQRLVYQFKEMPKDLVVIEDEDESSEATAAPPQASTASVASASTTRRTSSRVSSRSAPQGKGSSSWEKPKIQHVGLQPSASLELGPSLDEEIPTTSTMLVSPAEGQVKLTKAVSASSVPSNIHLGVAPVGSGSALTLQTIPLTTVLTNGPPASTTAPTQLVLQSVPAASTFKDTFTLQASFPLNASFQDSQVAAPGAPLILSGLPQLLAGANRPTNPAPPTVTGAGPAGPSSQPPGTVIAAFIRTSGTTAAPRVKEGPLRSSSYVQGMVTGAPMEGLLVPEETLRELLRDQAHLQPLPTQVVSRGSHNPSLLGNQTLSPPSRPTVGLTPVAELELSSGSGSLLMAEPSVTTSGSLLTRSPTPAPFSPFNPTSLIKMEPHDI
Chain of CRX (O43186 whole entry): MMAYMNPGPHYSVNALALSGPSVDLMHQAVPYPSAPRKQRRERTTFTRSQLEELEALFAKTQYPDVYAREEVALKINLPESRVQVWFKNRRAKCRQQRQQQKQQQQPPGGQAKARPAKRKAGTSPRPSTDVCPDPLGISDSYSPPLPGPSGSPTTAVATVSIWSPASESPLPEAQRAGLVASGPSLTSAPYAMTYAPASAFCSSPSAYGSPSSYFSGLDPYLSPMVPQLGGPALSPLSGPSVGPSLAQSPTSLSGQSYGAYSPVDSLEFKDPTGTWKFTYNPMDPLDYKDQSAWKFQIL
Chain of ETV5 (P41161 whole entry): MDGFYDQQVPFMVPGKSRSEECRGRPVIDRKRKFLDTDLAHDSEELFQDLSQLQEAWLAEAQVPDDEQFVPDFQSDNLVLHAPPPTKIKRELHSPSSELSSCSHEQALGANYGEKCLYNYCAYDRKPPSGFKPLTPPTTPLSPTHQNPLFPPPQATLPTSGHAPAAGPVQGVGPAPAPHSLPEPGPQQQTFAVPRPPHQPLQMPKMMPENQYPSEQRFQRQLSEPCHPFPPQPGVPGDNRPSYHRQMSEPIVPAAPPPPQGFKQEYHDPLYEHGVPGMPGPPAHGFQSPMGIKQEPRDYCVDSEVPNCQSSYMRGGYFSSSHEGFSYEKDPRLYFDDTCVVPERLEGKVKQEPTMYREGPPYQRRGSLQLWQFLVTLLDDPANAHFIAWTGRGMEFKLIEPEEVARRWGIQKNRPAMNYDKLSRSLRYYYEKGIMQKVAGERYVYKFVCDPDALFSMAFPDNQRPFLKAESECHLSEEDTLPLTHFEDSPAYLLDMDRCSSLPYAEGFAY
Chain of HSF1 (Q00613 whole entry): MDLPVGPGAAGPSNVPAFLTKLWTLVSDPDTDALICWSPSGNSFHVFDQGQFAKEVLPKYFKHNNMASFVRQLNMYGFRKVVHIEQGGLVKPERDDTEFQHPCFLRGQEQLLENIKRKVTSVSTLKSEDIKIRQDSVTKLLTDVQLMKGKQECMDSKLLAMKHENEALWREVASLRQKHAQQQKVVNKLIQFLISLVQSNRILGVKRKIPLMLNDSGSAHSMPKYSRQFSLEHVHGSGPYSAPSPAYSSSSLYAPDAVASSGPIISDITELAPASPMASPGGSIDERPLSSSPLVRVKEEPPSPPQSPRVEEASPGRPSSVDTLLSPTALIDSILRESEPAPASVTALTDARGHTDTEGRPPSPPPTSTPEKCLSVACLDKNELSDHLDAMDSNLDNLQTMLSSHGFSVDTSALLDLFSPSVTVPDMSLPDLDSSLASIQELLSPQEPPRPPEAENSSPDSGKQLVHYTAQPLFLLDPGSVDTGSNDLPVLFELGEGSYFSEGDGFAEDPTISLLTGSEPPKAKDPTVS
Chain of ETV1 (P50549 whole entry): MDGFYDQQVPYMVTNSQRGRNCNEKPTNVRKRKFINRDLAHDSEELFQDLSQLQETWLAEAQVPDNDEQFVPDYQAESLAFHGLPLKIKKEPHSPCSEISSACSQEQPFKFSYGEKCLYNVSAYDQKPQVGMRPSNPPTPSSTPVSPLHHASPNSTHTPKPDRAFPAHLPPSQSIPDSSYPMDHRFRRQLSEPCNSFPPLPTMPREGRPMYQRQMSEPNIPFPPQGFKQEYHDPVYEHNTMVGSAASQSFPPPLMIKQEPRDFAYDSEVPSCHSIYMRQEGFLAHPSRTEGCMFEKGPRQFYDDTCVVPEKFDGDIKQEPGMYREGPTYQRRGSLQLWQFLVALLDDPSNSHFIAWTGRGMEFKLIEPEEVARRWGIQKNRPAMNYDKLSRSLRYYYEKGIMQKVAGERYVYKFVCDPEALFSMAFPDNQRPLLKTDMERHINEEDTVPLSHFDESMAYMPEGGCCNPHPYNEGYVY

On to TTCATT, for which the binding signal with FEV was 1.23 fold enrichment (6-mer frequency, TF over GST control); in the test with ETV5 it was 1.29 fold enrichment (6-mer frequency, TF over GST control); with HSF1, 1.12 fold enrichment (6-mer frequency, TF over GST control); with SPIC, 1.37 fold enrichment (6-mer frequency, TF over GST control); with ELF4, 1.21 fold enrichment (6-mer frequency, TF over GST control); with ELK4, 1.29 fold enrichment (6-mer frequency, TF over GST control). Further, the binding signal with ETV2 was 1.17 fold enrichment (6-mer frequency, TF over GST control); with ELF3, 1.12 fold enrichment (6-mer frequency, TF over GST control); with CRX, 1.15 fold enrichment (6-mer frequency, TF over GST control); in the test with ETV1, 1.21 fold enrichment (6-mer frequency, TF over GST control); with ERF, 1.31 fold enrichment (6-mer frequency, TF over GST control); in the test with ETV3L, 1.3 fold enrichment (6-mer frequency, TF over GST control). The binding signal in the test with ETS2 was 1.27 fold enrichment (6-mer frequency, TF over GST control); with SPDEF it was 1.24 fold enrichment (6-mer frequency, TF over GST control); with ETV7 it was 1.23 fold enrichment (6-mer frequency, TF over GST control); in the test with ELF5 it was 1.18 fold enrichment (6-mer frequency, TF over GST control); with ETV3, 1.16 fold enrichment (6-mer frequency, TF over GST control); with ETV6, 1.18 fold enrichment (6-mer frequency, TF over GST control).
